Sampled rows, rich in hits. Any-hit rate of the full collection: about 19%.
IL1B secr inh = inflammasome signaling inhibition, IL-1 beta readout | 360,000 tested, 4.7% active | activity change, % at 57.5 µM | THP-1 LPS/ATP IL-1B secretion, AlphaLISA, 16 h; active compounds read low | AID 743279; in the data active = activity change below about -50%; inconclusive = mostly about -30% to -49%
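THP-1 cells pretreated 1 hr with compounds (up to 57.5 uM final), then stimulated with LPS (250 ng/mL final) plus ATP (1.25 mM final); secreted IL-1B measured by AlphaLISA after 16 hr, decreased signal indicating inhibition.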
HT1080-NT tox = kills 2HG-producing HT-1080-NT fibrosarcoma cells | Potency, µM (series often up to 46.1 µM), hits mostly cytotoxic | 360,000 tested, 1.6% active | HT-1080-NT fibrosarcoma viability, CellTiter-Glo ATP luminescence, 48 h;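 also: NT is the 2HG producing partner of a matched IDH1 knockdown line; nearly all actives have a fitted effect of over 55% in size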
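Viability by CellTiter-Glo luminescence after 48 h compound exposure at 37C of HT-1080-NT cells (750/well, RPMI, 5% FBS). % activity scaled between DMSO wells and medium-only wells, then curve-fitted and categorized by curve class.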
HT1080 IDH1KD tx = HT-1080 IDH1 knockdown cell toxicity (counter line); HT-1080 IDH1 knockdown viability, ATP luminescence, 48 h; Potency, µM (titrated, usually from 46.1 µM), most hits filed as cytotoxic; 360,000 tested, 2% active
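IDH1KD HT-1080 cells, 750/well, RPMI + 5% FBS; compound pinned after 2 h settling; 48 h, 37 °C; CellTiter-Glo luminescence; % activity normalised to DMSO and no-cell wells; curves fitted, classed by r2 and efficacy.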
uPA surface inh = blocks generation of uPA at the cell surface; cell surface uPA generation assay, qHTS; Potency, µM (titrated, usually from 38.3 µM), actives largely listed as inhibitors; 330,000 tested, 0.31% active; AID 540303; active = well fitted inhibition curve with a large enough effect; inconclusive = small, poorly fitted or top-dose-only effect; inactive = no such curve, though single readings can be large or run the other way; tested in mouse RAW 264.7 cells; also: nearly all actives have a fitted effect of over 55% in size
DT40 TDP1 CPT = growth inhibition of DT40 Tdp1-/-;hTDP1 cells with camptothecin (screen for TDP1 inhibitors); 420,000 tested, 12% active; Potency, µM (highest dose often 46.2 µM), most hits filed as inhibitors; chicken DT40 Tdp1-/-;hTDP1 cells + 20 nM CPT, ATP luminescence, 48 h; AID 686979; also: nearly all actives have a fitted effect of over 55% in size
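Cell growth measured by CellTiter-Glo luminescence after a minimum 48 h, 37 C compound exposure with 20 nM CPT in Tdp1-knockout DT40 cells stably expressing hTDP1, seeded 400/well; qHTS titration format.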
DT40 TDP1 no CPT = qHTS for Inhibitors of human tyrosyl-DNA phosphodiesterase 1 (TDP1): qHTS in cells in absence of CPT | Potency, µM (titrated, usually from 46.2 µM), actives largely listed as inhibitors | DT40 Tdp1-/- hTDP1 cells, no CPT, ATP luminescence, 48 h | 420,000 tested, 15% active; also: nearly all actives have a fitted effect of over 55% in size
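Cells were dispensed at 400 per well, compounds added by pin tool, plates incubated ≥48 hr at 37 °C, then CellTiter-Glo added for 30 min at room temperature before luminescence reading. Line: DT40 Tdp1-/- complemented with hTDP1; camptothecin omitted.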
A number is an active result; - = inactive; ? = inconclusive; . = no result given; ! = not active in a repeat; [ ] = remark or other dose. Unless noted, calls follow the shape of the dose curve; as a rule, active = well fitted curve in the direction sought with a large enough effect; inconclusive = small, poorly fitted or top-dose-only effect, or another doubt; inactive = no such curve, though single readings can be large; an effect the other way counts as inactive or inconclusive.

SMILES | IL1B secr inh | HT1080-NT tox | HT1080 IDH1KD tx | uPA surface inh | DT40 TDP1 CPT | DT40 TDP1 no CPT
Cc1ccc(S(=O)(=O)NCc2cccc([N+](=O)[O-])c2)cc1 | - | - | - | . | - | ?
CCCC(=O)c1ccc(N2CCN(S(=O)(=O)c3ccc(C)cc3)CC2)c(F)c1 | - | - | - | - | ? | 7.1µM
Cc1ccc(Nc2c(-c3cccc(Cl)c3)nc3cccc(C)n23)cc1 | . | . | . | . | ? | 16.4µM
Cc1cccc(NC(=O)c2cc(Cl)ccc2[N+](=O)[O-])c1 | - | - | - | - | ? | -
CCCCNC(=O)[C@@H]1CC=C[C@@H]2CCN(Cc3ccc(Cl)c(Cl)c3)C(=O)[C@@H]21 | - | - | - | - | 11µM | 8.9µM
CCOc1ccc(CCNC(=O)Cn2nc(CC)n3c(cc4sccc43)c2=O)cc1 | . | . | . | . | - | -
CC(O)CNc1nc2c(c(=O)n(C)c(=O)n2C)n1Cc1cccc(C(F)(F)F)c1 (stereo not drawn) | - | - | - | - | ? | 26µM
COCCn1c(=NC(=O)CCS(=O)(=O)c2ccccc2)sc2cc(C(=O)OC)ccc21 | - | - | - | - | - | -
CCN(CC)c1nc(-c2ccccn2)nc(-c2ccccc2)c1C#N | ? | - | - | - | 18.4µM | 3.26µM
NS(=O)(=O)c1cccc(NC(=O)c2cccc3c(Br)cccc23)c1 | - | - | - | - | - | -
O=C(NCc1cccs1)c1ccc(CS(=O)Cc2ccc(Cl)cc2)o1 (stereo not drawn) | - | - | - | . | ? | ?
O=C(NCCc1ccccc1)C1COc2ccccc2O1 (stereo not drawn) | - | - | - | - | - | -
Oc1ccc2c(c1)OCC1(O)Cc3cc(O)c(O)cc3C21 (stereo not drawn) | - | - | - | ? | 6.5µM | 6.5µM
CCOc1cc(N2CCOCC2)c(OCC)cc1NC(=O)C(NC(=O)c1c(F)cccc1F)C(C)C (stereo not drawn) | - | - | - | - | ? | 9.2µM
O=C(CC1CC2CCC1C2)N1CCN(S(=O)(=O)c2ccc(C(F)(F)F)cc2)CC1 (stereo not drawn) | - | - | - | . | - | ?
Cc1ccn2c(=O)cc(COc3ccc(NC(=O)COc4ccccc4)cc3)nc2c1 | . | . | . | . | - | -
CCCCC(=O)N(C)c1c(CC)nc2c(OCC(=O)N(C)C)cccn12 | - | - | - | . | - | -
COc1cccc(-c2nnc(-c3ccccc3NC(=O)c3cccc(C(F)(F)F)c3)o2)c1 | . | . | . | . | - | -
Cn1c(=O)c2c(nc(NCC3CCCO3)n2Cc2ccccc2)n(C)c1=O (stereo not drawn) | - | - | - | - | ? | ?
COc1ccc(-c2cc(C(=O)NCCc3ccc(OC)c(OC)c3)c3ccccc3n2)cc1 | . | . | . | . | 18.4µM | 11.6µM
CC(C(=O)NCCSCc1cccc(Cl)c1)N(c1ccccc1)S(C)(=O)=O (stereo not drawn) | - | - | - | - | 21µM! | 13µM!
O=C(Nc1ccc2ccccc2c1)N1CCCN(CCOc2ccccc2)CC1 | - | - | - | ? | 4.61µM | 4.11µM
COc1ccc(S(=O)(=O)N2CCCN(Cc3cccc(F)c3)CC2)cc1 | - | - | - | - | 20.6µM | ?
CC(C)(C)NC(=O)CCN(/N=C/c1ccncc1)C1=NS(=O)(=O)c2ccccc21 | - | - | - | - | - | -
Cc1ccc2sc(N(CCCN(C)C)C(=O)c3nc4ccccc4s3)nc2c1C | - | ? | 21µM | - | 13µM | 6.5µM
SMILES | IL1B secr inh | HT1080-NT tox | HT1080 IDH1KD tx | uPA surface inh | DT40 TDP1 CPT | DT40 TDP1 no CPT
NC(=O)c1ccc(NC(=O)COC(=O)C2CC(=O)N(Cc3ccccc3)C2)cc1 (stereo not drawn) | - | - | - | - | - | -
CCCc1nc2ccc(C(=O)OC)cn2c1Cc1ccccc1 | - | - | - | . | ? | 29µM
Cc1cccc2cc(/C=N/Nc3ccc(C(=O)O)cc3)c(Cl)nc12 | - | - | - | - | - | ?
O=C(CSc1nnc(-c2ccccc2)n1Cc1ccco1)Nc1ccc(S(=O)(=O)N2CCCC2)cc1 | ? | -[9.24 µM] | 7.08µM | . | ? | ?
COCc1c(C(=O)NC2CCOC(C)(C)C2)cnn1-c1nccc(-c2cccs2)n1 (stereo not drawn) | . | . | . | . | -[9.04 µM] | -
O=C(NCC(c1ccco1)N1CCc2ccccc2C1)c1ccc(Br)cc1 (stereo not drawn) | - | - | - | - | ? | 23.1µM
COCc1ccc(CN2CCOc3ccc(C4=Cc5ccccc5C4)cc3C2)o1 | . | . | . | . | -[9.04 µM] | -
O=[N+]([O-])c1ccc(S(=O)(=O)c2ccccc2)nc1 | - | 5.8µM | 5.8µM | ? | 0.52µM | 0.92µM
Cn1cc(CCCC(=O)NCc2cccc(Br)c2)c2ccccc21 | . | . | . | . | ? | 18µM
O=C(NC1CCCCC1)c1sc(=S)n2c1[nH]c(=O)c1ccccc12 | - | ? | ? | - | 16µM | 23µM
Cc1ccc(C2=NS(=O)(=O)N(C)C(C(=O)Nc3cc(C)n(CC(=O)N4CCC(C)CC4)n3)=C2)cc1 | - | - | - | - | ? | 20.6µM
COc1ccccc1N1CCN(Cc2cc(Br)c(O)c3ncccc23)CC1 | - | ? | ? | 2.8µM | 6.5µM | 9.2µM
CC[C@]12c3[nH]c4ccc(OC)cc4c3CCN1C(=O)C(CC(=O)NCCCn1ccnc1)C[C@@H]2C(=O)N1CCN(C(=O)c2ccco2)CC1 (stereo partly drawn) | - | - | - | - | - | -
COc1cc2c(cc1OC)C(COc1ccccc1OC)N(C(=O)COc1ccc(Cl)cc1)CC2 (stereo not drawn) | . | . | . | . | 18.4µM | 23.1µM
CCc1cc(C(=O)NC2CCCc3c2cnn3-c2cccc(C)c2C)n(C)n1 (stereo not drawn) | ? | - | ? | - | 0.21µM | 0.16µM
CCCCN(C=O)c1c(CC)nc2ccc(C(=O)NCc3cccs3)cn12 | - | - | - | . | - | ?
Cc1ccc(S(=O)(=O)N2[C@@H](c3ccccc3F)C(C(=O)O)=CC[C@H]2c2cccs2)cc1 | - | - | - | - | - | -
COc1ccccc1-c1cc(C(F)(F)F)nc(S(=O)(=O)CCCC(=O)Nc2cccnc2Cl)n1 | -110 | 15µM | 26µM | - | 2.1µM | 4.6µM
COc1ccc(NC(=O)c2nnn(-c3ccc(C(C)C)cc3)c2C)c(OC)c1 | . | . | . | . | - | ?
CCCCCCSc1ccc([C@H]2N[C@@](CC(C)C)(C(=O)OC)[C@H]3C(=O)N(C)C(=O)[C@@H]23)cc1 | ? | - | - | - | ? | ?
CC(=O)Sc1nc(-c2ccccc2)[nH]c1S(=O)(=O)c1ccc(C)cc1 | - | - | - | - | 18.4µM | 20.6µM
CCOC(=O)c1ccc(NC(=O)C2CCCN(c3cnccn3)C2)cc1 (stereo not drawn) | - | - | - | - | ? | 15µM
CCCCCOc1ccc2oc(=O)c3c(c2c1)CCCN3C(=O)CN1CCCC(C(=O)OCC)C1 (stereo not drawn) | - | ? | 23µM | - | ? | ?
CCc1ccc(-n2c(=O)c3sc4ccccc4c3n(Cc3cccc(F)c3)c2=O)cc1 | . | . | . | . | - | ?

Screens deposited in PubChem by National Center for Advancing Translational Sciences (NCATS).
